Measured values published in PubChem BioAssay (Tox21).
Where “and” joins values, the source holds several entries; their conditions need not be identical. Equal values may be shown once. Records with an inconclusive call do not appear. A call without a number means that no potency is given here. Calls of active or inactive are those of the source. The call rests on the fitted dose curve; in most records, active means well fitted cell-killing curve with a large enough effect in the repeat runs; inconclusive means weak or mixed curves, or effect the other way; inactive means flat fitted curve, though single readings scatter.

Assay: qHTS assay to identify small molecule antagonists of the androgen receptor (AR) signaling pathway using the MDA cell line - cell viability counter screen (AID 743041; further: nearly all actives have a fitted effect of over 45% in size)
Conditions: MDA-kb2 viability, CellTiter-Fluor, 16 h, cells co-treated with R1881 androgen agonist; series mostly up to 70.3 µM
Source text: National Center for Advancing Translational Sciences [NCATS]
NIH Chemical Genomics Center [NCGC]
U.S. Environmental Protection Agency [EPA]
National Institutes of Environmental Health Sciences [NIEHS]
National Toxicology Program [NTP]
U.S. Food and Drug Administration [FDA]
Androgen receptor (AR), a nuclear hormone receptor, plays a critical role in AR-dependent prostate cancer and other androgen related diseases. Endocrine disrupting chemicals (EDCs) and their interactions with steroid hormone receptors like AR may cause disruption of normal endocrine function as well as interfere with metabolic homeostasis, reproduction, developmental and behavioral functions. To identify the compounds that inhibit AR signaling, MDA-kb2 AR-luc cell line (from ATCC, deposited by Wilson et al.) was used to screen the Tox21 10K compound library. MDA-kb2 AR-luc cell line is human breast carcinoma cell line that was stably transfected with a luciferase reporter gene under control of the MMTV promoter containing response elements for both androgen receptor (AR) and glucocorticoid receptor (GR). The cytotoxicity of the Tox21 compound library against the MDA-kb2 AR-luc cell line was tested in parallel by measuring the cell viability using CellTiter-Fluor assay (Promega, Madison, WI) in the same wells.
Tox21 Assay Protocol Summary:
MDA-kb2 AR-luc cells were dispensed at 3,000 cells/4 uL/well of culture medium into white wall/solid-bottom 1536-well plates using a Multidrop Combi (ThermoFisher Scientific, Waltham, MA) dispenser. After the assay plates were incubated at a 37C and 0% CO2 for 5 hr, 23 nL of compounds dissolved in DMSO, positive controls or DMSO only was transferred to the assay plate by a Pintool station (Kalypsys, San Diego, CA), followed by addition of 1 uL of agonist (R1881) in culture medium using a Bioraptr Flying Reagent Dispenser (FRD) workstation (Beckman Coulter, Indianapolis, IN, USA). The plates were incubated at a 37C and 0% CO2 for 16 h. After 15.5 h incubation, 1uL of CellTiter-Fluor reagent (Promega) was added using a Bioraptr FRD to each plate for measuring cytotoxicity. The fluorescence intensity was quantified on a ViewLux plate reader (PerkinElmer, Shelton, CT) following 30 min incubation at 37C and 0% CO2.
Potency means the concentration at half of the fitted maximal effect.

Compound	Potency
CC(C)CCCCCOC(=O)c1ccccc1C(=O)OCCCCCC(C)C	inactive
C[C@]12Cc3nonc3C[C@@H]1CC[C@@H]1[C@@H]2CC[C@@]2(C)[C@H]1CC[C@]2(C)O	inactive
COc1ccc(N)cc1N	inactive
O=C/C(Cl)=C(/Cl)C(=O)O	inactive
CCC[CH2][Sn]([CH2]CCC)([CH2]CCC)[O]C(=O)c1ccccc1	1.93 µM (active)
N#CC(Cl)Cl	inactive
CCN	inactive
Fc1cccc(Cl)c1CCl	inactive
C[C@@H]1CC[C@@]2(OC1)O[C@H]1[C@@H](O)[C@H]3[C@@H]4CC[C@H]5C[C@@H](O[C@@H]6O[C@H](CO)[C@H](O[C@@H]7O[C@H](CO)[C@@H](O)[C@H](O[C@@H]8OC[C@@H](O)[C@H](O)[C@H]8O)[C@H]7O[C@@H]7O[C@H](CO)[C@@H](O)[C@H](O[C@@H]8O[C@H](CO)[C@@H](O)[C@H](O)[C@H]8O)[C@H]7O)[C@H](O)[C@H]6O)[C@H](O)C[C@]5(C)[C@H]4CC[C@]3(C)[C@H]1[C@@H]2C	25.8 µM (active)
Cc1cc(C(F)(C(F)(F)F)C(F)(F)F)ccc1NC(=O)c1cccc(I)c1C(=O)NC(C)(C)CS(C)(=O)=O	inactive
OC(c1ccc(Cl)cc1)(c1ccc(Cl)cc1)C(Cl)(Cl)Cl	inactive
O=C(CCCN1CCC2(CC1)C(=O)NCN2c1ccccc1)c1ccc(F)cc1	inactive
[Hg+2].[I-].[I-]	54.5 µM (active)
Clc1ccc(-c2ccc(Cl)c(Cl)c2Cl)c(Cl)c1Cl	inactive
CC(C)OS(C)(=O)=O	inactive
O=[N+]([O-])c1ccc(Oc2ccc(C(F)(F)F)cc2[N+](=O)[O-])cc1	inactive
N#C/C=C/C#N	inactive
CCCN(CC)CC1COC2(CCC(C(C)(C)C)CC2)O1 (stereo not given)	inactive
Nc1ccccc1C(=O)OC/C=C/c1ccccc1	inactive
NNC(=O)c1ccccc1	inactive

Compound	Potency
CC(=O)[O-].CC(=O)[O-].[Hg+2]	27.3 µM (active)
CC(=O)/C=C/c1ccc2c(c1)OCO2	inactive
C[C@]12CC[C@@H]3c4ccc(OC(=O)N(CCCl)CCCl)cc4CC[C@H]3[C@@H]1CC[C@@H]2O	inactive
FC(F)(F)c1cccc(C2=CCN(CCc3ccc4ccccc4c3)CC2)c1	inactive
CC(=O)c1cc(C(C)(C)C)cc2c1CCC2(C)C	inactive
Cn1cc(C2=C(c3cn(C4CCN(Cc5ccccn5)CC4)c4ccccc34)C(=O)NC2=O)c2ccccc21	inactive
N#CCCSCCC#N	inactive
N#CSCSC#N	62.5 µM (active) and 60.5 µM (active)
ClC1=C(Cl)[C@]2(Cl)[C@H]3[C@H]([C@H]4C=C[C@H]3C4)[C@@]1(Cl)C2(Cl)Cl	inactive
ClC(Cl)=C(c1ccc(Cl)cc1)c1ccc(Cl)cc1	inactive
ClCc1ccc(Cl)cc1Cl	inactive
CC1(c2ccc(Oc3ccccc3)cc2)OC(=O)N(Nc2ccccc2)C1=O (stereo not given)	27.5 µM (active)
Cc1cc(C)c(C2=C(OC(=O)CC(C)(C)C)C3(CCCC3)OC2=O)c(C)c1	inactive
CN(C)S(=O)(=O)N(SC(F)(Cl)Cl)c1ccccc1	24.3 µM (active)
C=CC(=O)OCC(COC(=O)C=C)(COC(=O)C=C)COC(=O)C=C	7.7 µM (active)
BrC(Br)C(Br)(Br)Br	inactive
CC(C)[C@H](C(=O)OC(C#N)c1cccc(Oc2ccccc2)c1)c1ccc(OC(F)F)cc1 (stereo not given in full)	inactive
S=C=Nc1cccc2ccccc12	inactive
Clc1ccc(C(c2ccccc2Cl)C(Cl)(Cl)Cl)cc1 (stereo not given)	inactive
O=S(=O)(c1ccc(Cl)cc1)c1ccc(Cl)cc1	inactive
